Counter-ions that a name gives are not always drawn. ± gives the standard deviation of the averaged measurements.
Assays:
Test in all cases: growth (OD600 after 10 h); higher = more growth (less inhibition)
[1] = tested on: E. coli TESEC Alr+ wild-type control; settings: compound 0.1 mM; raw OD600 reference: median of DMSO wells 0.241, cell-free background 0.041
Description: (§1)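 TESEC Mtb Alr E. coli, or the Alr+ wild-type control, in 384-well plates with Prestwick library compounds at 0.1 mM and 1% DMSO, across arabinose induction levels of 1E3 to 1E7 nM. Growth is read as OD600 after 10 h at 37 °C in triplicate biological replicates.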

[2] = tested on: E. coli TESEC Mtb Alr; settings: compound 0.1 mM
Description: as §1

[3] = tested on: E. coli TESEC Mtb Asd; settings: compound 0.1 mM
Description: (§2)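 TESEC E. coli strains in which the native enzyme is deleted and replaced by arabinose-inducible Mtb Asd, DapB, CysH or TrpD, each grown in its selective medium. Strains were screened against the Prestwick library at 0.1 mM and 1% DMSO in 384-well format at low and high arabinose induction. Growth is read as OD600 after 10 h in triplicate.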

[4] = tested on: E. coli TESEC Mtb DapB; settings: compound 0.1 mM
Description: as §2

[5] = tested on: E. coli TESEC Alr+ wild-type control; settings: compound 0.1 mM; raw OD600 reference: median of DMSO wells 0.49, cell-free background 0.052
Description: (§3)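 TESEC Mtb Alr E. coli (ΔaraC ΔtolC ΔentC Δalr ΔdadX, arabinose-inducible Mtb Alr) or the Alr+ wild-type control strain, grown in defined M9-fructose medium without D-alanine in 96-well plates with Prestwick library compounds at 0.1 mM and 1% DMSO. Low Alr induction is 0.1 µM arabinose and high induction is 10 mM arabinose.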

[6] = tested on: E. coli TESEC Mtb Alr; settings: compound 0.1 mM; remark: listed apart in the source
Description: as §3

[7] = arabinose 1000 nM, raw OD600 reference: median of DMSO wells 0.294, cell-free background 0.041
[8] = arabinose 10000 nM, raw OD600 reference: median of DMSO wells 0.264, cell-free background 0.041
[9] = arabinose 100000 nM, raw OD600 reference: median of DMSO wells 0.201, cell-free background 0.041
[10] = arabinose 1000000 nM, raw OD600 reference: median of DMSO wells 0.193, cell-free background 0.041
[11] = arabinose 10000000 nM, raw OD600 reference: median of DMSO wells 0.146, cell-free background 0.041
[12] = arabinose induction (level): High, raw OD600 reference: median of DMSO wells 0.331, cell-free background 0.041
[13] = arabinose induction (level): Low, raw OD600 reference: median of DMSO wells 0.417, cell-free background 0.041
[14] = arabinose induction (level): High, raw OD600 reference: median of DMSO wells […], cell-free background 0.041
[15] = arabinose induction (level): Low, raw OD600 reference: median of DMSO wells 0.227, cell-free background 0.041
[16] = arabinose 100 nM, raw OD600 reference: median of DMSO wells 0.413, cell-free background 0.052
[17] = arabinose 10000000 nM, raw OD600 reference: median of DMSO wells […], cell-free background 0.052

Structure (SMILES) | growth [1] | growth [2, 7] | growth [2, 8] | growth [2, 9] | growth [2, 10] | growth [2, 11] | growth [3, 12] | growth [3, 13] | growth [4, 14] | growth [4, 15] | growth [5] | growth [6, 16] | growth [6, 17]
Nc1cc(C(Cl)=C(Cl)Cl)c(S(N)(=O)=O)cc1S(N)(=O)=O [Clorsulon] | 0.224 ± 0.0038 | 0.278 ± 0.0056 | 0.269 ± 0.0061 | 0.214 ± 0.029 | 0.179 ± 0.0043 | 0.15 ± 0.0072 | 0.283 ± 0.025 | 0.3101 ± 0.0016 | 0.216 ± 0.014 | 0.248 ± 0.016 | 0.53 ± 0.0087 | 0.414 ± 0.011 | 0.335 ± 0.025
NC(=O)c1ccc[n+]([C@@H]2O[C@H](COP(=O)([O-])OP(=O)(O)OC[C@H]3O[C@@H](n4cnc5c(N)ncnc54)[C@H](O)[C@@H]3O)[C@@H](O)[C@H]2O)c1 [Nadide] | 0.282 ± 0.006 | 0.363 ± 0.018 | 0.339 ± 0.0072 | 0.238 ± 0.031 | 0.245 ± 0.0026 | 0.175 ± 0.0086 | 0.428 ± 0.012 | 0.441 ± 0.0097 | 0.21 ± 0.0067 | 0.216 ± 0.02 | 0.564 ± 0.14 | 0.415 ± 0.025 | 0.416 ± 0.0063
CC1=C(CC(=O)O)c2cc(F)ccc2/C1=C\c1ccc([S+](C)[O-])cc1 (centres undefined) [Sulindac] | 0.166 ± 0.0055 | 0.206 ± 0.0077 | 0.181 ± 0.0019 | 0.125 ± 0.0091 | 0.0898 ± 0.0021 | 0.103 ± 0.0038 | 0.151 ± 0.018 | 0.243 ± 0.012 | 0.151 ± 0.013 | 0.196 ± 0.054 | 0.364 ± 0.036 | 0.364 ± 0.063 | 0.11 ± 0.01
CC(=O)N[C@@H](CS)C(=O)O [Acetylcysteine] | 0.2422 ± 0.0011 | 0.298 ± 0.0096 | 0.2731 ± 0.0017 | 0.203 ± 0.019 | 0.21 ± 0.012 | 0.142 ± 0.0051 | 0.437 ± 0.059 | 0.393 ± 0.017 | 0.196 ± 0.014 | 0.232 ± 0.053 | 0.475 ± 0.06 | 0.4122 ± 0.0033 | 0.344 ± 0.0049
c1coc(CNc2ncnc3nc[nH]c23)c1 [6-Furfurylaminopurine] | 0.252 ± 0.0041 | 0.29 ± 0.014 | 0.252 ± 0.0053 | 0.209 ± 0.027 | 0.181 ± 0.0069 | 0.138 ± 0.0046 | 0.341 ± 0.068 | 0.43 ± 0.043 | 0.209 ± 0.011 | 0.221 ± 0.024 | 0.44 ± 0.022 | 0.405 ± 0.0075 | 0.365 ± 0.0057
Clc1ccc(Cn2c(CN3CCCC3)nc3ccccc32)cc1 [Clemizole hydrochloride] | 0.151 ± 0.0091 | 0.0807 ± 0.029 | 0.0496 ± 0.00062 | 0.106 ± 0.049 | 0.0465 ± 0.0005 | 0.06017 ± 0.00057 | 0.174 ± 0.038 | 0.135 ± 0.0075 | 0.156 ± 0.027 | 0.212 ± 0.079 | 0.452 ± 0.049 | 0.406 ± 0.011 | 0.185 ± 0.055
Cc1c(N(C)CS(=O)(=O)O)c(=O)n(-c2ccccc2)n1C [Dipyrone] | 0.245 ± 0.0074 | 0.323 ± 0.022 | 0.251 ± 0.0032 | 0.217 ± 0.023 | 0.169 ± 0.0052 | 0.157 ± 0.0028 | 0.488 ± 0.025 | 0.452 ± 0.0059 | 0.204 ± 0.003 | 0.23 ± 0.012 | 0.473 ± 0.039 | 0.4104 ± 0.0007 | 0.335 ± 0.011
CN(C)CCOC1=Cc2ccccc2Sc2ccc(Cl)cc21 [Zotepine] | 0.179 ± 0.011 | 0.186 ± 0.0076 | 0.177 ± 0.0016 | 0.215 ± 0.0073 | 0.0636 ± 0.0007 | 0.0782 ± 0.003 | 0.168 ± 0.0075 | 0.127 ± 0.018 | 0.171 ± 0.019 | 0.1696 ± 0.0015 | 0.0664 ± 0.019 | 0.41 ± 0.0042 | 0.0544 ± 0.0015

— the supplement of paper PMC9262897, “Low-cost anti-mycobacterial drug discovery using engineered E. coli” (Nature Communications, 2022)
